Measured values: PMC11062922 (Nature Chemical Biology, 2023)
Read-outs that look alike come from different tables or passages of the source.

Key:
Set-up in all cases: species or system human, MV4-11 + K-562 + COLO205 + SK-N-BE2 + OVCAR-8
AKT1 = settings: read-out: apparent Kd, n = 1
TGFBR1 = settings: read-out: apparent Kd, n = 1
FLT4 = settings: read-out: apparent Kd, n = 1
MAP2K1 = settings: read-out: apparent Kd, n = 1
BMPR1B = settings: read-out: apparent Kd, compound concentrations: 100 nM and 1000 nM (sheet 'Samples'), n = 1
DDR2 = settings: read-out: apparent Kd, compound concentrations: 100 nM and 1000 nM (sheet 'Samples'), n = 1
JAK2 = settings: read-out: apparent Kd, compound concentrations: 100 nM and 1000 nM (sheet 'Samples'), n = 1
PIK3CD = settings: read-out: apparent Kd, compound concentrations: 100 nM and 1000 nM (sheet 'Samples'), n = 1
PRKD2 = settings: read-out: apparent Kd, compound concentrations: 100 nM and 1000 nM (sheet 'Samples'), n = 1
PRKD3 = settings: read-out: apparent Kd, compound concentrations: 100 nM and 1000 nM (sheet 'Samples'), n = 1
GSK3A = settings: read-out: apparent Kd, compound concentrations: 100 nM and 1000 nM (sheet 'Samples'), n = 1
NQO1 = settings: read-out: apparent Kd; compound concentrations: 100 nM and 1000 nM (sheet 'Samples'), CATDS: 1.8216900253795E-2; n = 1
DJA1 = test system: T1, DJA1; settings: read-out: apparent Kd, compound concentrations: 100 nM and 1000 nM (sheet 'Samples'), n = 1
T1 construct: gene DNAJA1

PDGFRB = settings: read-out: apparent Kd, compound concentrations: 100 nM and 1000 nM (sheet 'Samples'), n = 1
CDK17 = settings: read-out: apparent Kd, compound concentrations: 100 nM and 1000 nM (sheet 'Samples'), n = 1
EPHB6 = settings: read-out: apparent Kd, compound concentrations: 100 nM and 1000 nM (sheet 'Samples'), n = 1
EPHB1 = settings: read-out: apparent Kd, compound concentrations: 100 nM and 1000 nM (sheet 'Samples'), n = 1
[1] = compound concentrations:100 nM and 1000 nM (sheet 'Samples')

Cc1cccc(-c2cc(-c3c[nH]nc3-c3ccccn3)ccn2)c1 [GW679395X]
potency estimated from few doses (AKT1; [1]): 1770 nM
potency estimated from few doses (TGFBR1; [1]): 2190 nM

CS(=O)(=O)Cc1ccc(Nc2nccc(-c3c(-c4cccc(NC(=O)C5CCCCC5)c4)nn4ncccc34)n2)cc1 [GSK350559A]
potency estimated from few doses (FLT4; [1]): 995 nM
potency estimated from few doses (MAP2K1; [1]): 2430 nM

CN1C(=O)c2ccccc2N(C)c2nc(Nc3cnn(C4CCNCC4)c3)ncc21 [XMD-17-51]
potency estimated from few doses (BMPR1B; CATDS: 1.5845545997130402E-2): 986 nM
potency estimated from few doses (DDR2; CATDS: 2.76833558022507E-2): 189 nM
potency estimated from few doses (JAK2; CATDS: 1.8456350462982201E-2): 580 nM
potency estimated from few doses (PIK3CD; CATDS: 3.4664155585902003E-2): 111 nM
potency estimated from few doses (PRKD2; CATDS: 1.4106382440731599E-2): 1620 nM
potency estimated from few doses (PRKD3; CATDS: 1.40532268775709E-2): 1650 nM
potency estimated from few doses (TGFBR1; compound concentrations: 100 nM and 1000 nM (sheet 'Samples'), CATDS: 2.2276499347081799E-2): 333 nM

COc1cccc(-n2ncc3c(N/N=C/c4ccc(C(=O)NCCN(C)C)cc4)ncnc32)c1.Cl [GW784307A]
potency estimated from few doses (BMPR1B; CATDS: 3.8430447981996803E-2): 486 nM
potency estimated from few doses (GSK3A; CATDS: 8.2277419546057398E-2): 89 nM
potency estimated from few doses (TGFBR1; compound concentrations: 100 nM and 1000 nM (sheet 'Samples'), CATDS: 3.91809843911003E-2): 460 nM

Cn1cc(C2=C(c3cn(CCCO)c4ccccc34)C(=O)NC2=O)c2ccccc21 [RO0317377-000]
potency estimated from few doses (GSK3A; CATDS: 0.248455440441466): 311 nM

Cl.Cl.Cl.c1ccc(Oc2ccc(Nc3ccnc4cc(-c5ccc(CN6CCNCC6)o5)ccc34)cc2)nc1.c1ccc(Oc2ccc(Nc3ccnc4cc(-c5ccc(CN6CCNCC6)o5)ccc34)cc2)nc1 [GW567142A]
potency estimated from few doses (AKT1; compound concentrations: 100 nM and 1000 nM (sheet 'Samples'), CATDS: 1.79490160981602E-2): 1660 nM
potency estimated from few doses (NQO1): 1580 nM

COc1cc(Nc2nccc(N3CCC(NC(=O)c4cccc(C#N)c4)C3)n2)cc(OC)c1OC (stereo not shown) [GSK1379751A]
potency estimated from few doses (DJA1; CATDS: 0.205535073981469): 817 nM

Cn1cc(-c2ccc3c(c2)CCN3C(=O)Cc2cc(F)cc(C(F)(F)F)c2)c2c(N)ncnc21 [GSK2635225A]
potency estimated from few doses (DJA1; CATDS: 0.15894194998460401): 902 nM
potency estimated from few doses (PIK3CD; CATDS: 0.457718684353002): 139 nM

CNC(=O)c1ccccc1Nc1nc(Nc2cccc(CS(C)(=O)=O)c2)ncc1C.O=CO [GSK1520489A]
potency estimated from few doses (BMPR1B; CATDS: 1.50633752553141E-2): 288 nM
potency estimated from few doses (DDR2; CATDS: 1.3086276372357399E-2): 443 nM
potency estimated from few doses (FLT4; compound concentrations: 100 nM and 1000 nM (sheet 'Samples'), CATDS: 2.0677135389333402E-2): 127 nM
potency estimated from few doses (JAK2; CATDS: 1.0777709602795499E-2): 917 nM
potency estimated from few doses (PDGFRB; CATDS: 9.8482456119854799E-3): 1420 nM
potency estimated from few doses (TGFBR1; compound concentrations: 100 nM and 1000 nM (sheet 'Samples'), CATDS: 9.4696036955239198E-3): 1790 nM

CC(C)c1nc(-c2cccc(NS(=O)(=O)c3c(F)cccc3F)c2)c(-c2ccnc(Nc3ccc(N4CCOCC4)nc3)n2)s1.Cl [GSK1723980B]
potency estimated from few doses (CDK17; CATDS: 1.84448623420372E-2): 647 nM
potency estimated from few doses (EPHB6; CATDS: 2.4657232775903402E-2): 294 nM
potency estimated from few doses (FLT4; compound concentrations: 100 nM and 1000 nM (sheet 'Samples'), CATDS: 3.28978835638193E-2): 161 nM
potency estimated from few doses (PRKD2; CATDS: 3.4388885610582398E-2): 149 nM
potency estimated from few doses (PRKD3; CATDS: 3.3451662470077102E-2): 156 nM

CC(C)c1nc(-c2cccc(NS(=O)(=O)c3c(F)cccc3F)c2F)c(-c2ccnc(Nc3ccc(N4CCOCC4)nc3)n2)s1 [GSK2008607A]
potency estimated from few doses (CDK17; CATDS: 2.730533885315E-2): 587 nM
potency estimated from few doses (EPHB6; CATDS: 2.9714339770291101E-2): 487 nM
potency estimated from few doses (FLT4; compound concentrations: 100 nM and 1000 nM (sheet 'Samples'), CATDS: 2.2429602546286599E-2): 967 nM
potency estimated from few doses (PRKD2; CATDS: 3.65380455917537E-2): 323 nM
potency estimated from few doses (PRKD3; CATDS: 2.5792208741447099E-2): 671 nM

CN(C)Cc1ccc(-c2ccc3c(Nc4ccc(Oc5ccccn5)cc4)ccnc3c2)o1 [GW567148X]
potency estimated from few doses (EPHB1; CATDS: 2.01059548951249E-2): 977 nM
potency estimated from few doses (EPHB6; CATDS: 1.6574994682998501E-2): 1960 nM
potency estimated from few doses (GSK3A; CATDS: 2.2236241466677201E-2): 736 nM
potency estimated from few doses (JAK2; CATDS: 5.6320908598955097E-2): 121 nM

Cc1ccc(O)cc1Nc1ccnc2ccc(C(C)(C)C)cc12 [GW856805X]
potency estimated from few doses (EPHB1; CATDS: 6.9197667639957702E-2): 25.7 nM

CC(=O)N1CCN(c2ccc(Nc3nccc(-c4sc(C(C)C)nc4-c4cccc(NS(=O)(=O)c5ccccc5)c4)n3)cn2)CC1 [GSK1645872A]
potency estimated from few doses (BMPR1B; CATDS: 3.2416583266463302E-2): 615 nM
potency estimated from few doses (CDK17; CATDS: 3.2303603060191699E-2): 620 nM
potency estimated from few doses (EPHB6; CATDS: 2.50190585057842E-2): 1230 nM
potency estimated from few doses (FLT4; compound concentrations: 100 nM and 1000 nM (sheet 'Samples'), CATDS: 2.4036705391895501E-2): 1410 nM
potency estimated from few doses (PRKD2; CATDS: 6.4833229163543699E-2): 179 nM
potency estimated from few doses (PRKD3; CATDS: 5.5326802343899903E-2): 227 nM

CN1CCN(Cc2ccc(NC(=O)Nc3ccc(N(C)c4ccnc(Nc5ccc(CS(C)(=O)=O)cc5)n4)cc3)cc2)CC1.Cl [GW827654A]
potency estimated from few doses (DDR2; CATDS: 5.9738771402131699E-2): 348 nM
potency estimated from few doses (FLT4; compound concentrations: 100 nM and 1000 nM (sheet 'Samples'), CATDS: 0.106760971330705): 109 nM
potency estimated from few doses (PDGFRB; CATDS: 3.4418079191200303E-2): 1860 nM

c1ccc(Oc2ccc(Nc3ccnc4cc(-c5ccc(CN6CCCCC6)o5)ccc34)cc2)nc1 [GW567143X]
potency estimated from few doses (EPHB6; CATDS: 3.4972740863409998E-2): 1830 nM

N#Cc1cnc2cc(-c3cnc(CNCCN4CCOCC4)s3)ccc2c1Nc1ccc(Oc2ccccc2)cc1 [GW664114X]
potency estimated from few doses (MAP2K1; compound concentrations: 100 nM and 1000 nM (sheet 'Samples'), CATDS: 5.9486551355906997E-2): 606 nM
